Source: PubChem BioAssay (NCATS)
Results filed as inconclusive are left out. For some of these results: Potency and affinity values are given separately. Active and inactive are the calls of the source. Unless noted, how the calls were made is not given here.

Legend:
[1] = Ebola virus entry assay, green fluorescence channel
[2] = Ebola virus entry assay, blue channel fluorescence
[3] = Ebola virus entry assay, ratio channel
[4] = Ebola virus entry assay, reporter ratio channel; Channel type: primary
[5] = qHTS assay for measurement of the activity of small molecule inhibitors on Zika virus induced Caspase-3 activity in human iPSC derived neural progenitor cells (hNPCs) (AID 1224857; active means well fitted curve in the direction sought with a large enough effect; an effect the other way counts as inactive or inconclusive; further: % of control where 0% means no effect; nearly all actives have a fitted effect of over 65% in size); conditions: hNPCs ZIKV-induced caspase-3/7, Caspase-Glo luminescence, 6 h; series mostly up to 45.7 µM
Method in brief: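 Pretreat hNPCs with compound 1 h; infect ZIKV 2 FFU/cell; 6 h 37 C, 5% CO2; Caspase-Glo 3/7, 30 min RT; luminescence; normalize to no-virus and virus-only wells.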

[6] = qHTS assay for measurement of the activity of small molecule inhibitors on Zika virus induced Caspase-3 activity in human astrocytoma cells (AID 1224859; active means well fitted curve in the direction sought with a large enough effect; an effect the other way counts as inactive or inconclusive;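 further: plate controls were ZIKV-infected untreated cells for no effect and uninfected cells for full effect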); conditions: SNB-19 ZIKV-induced caspase-3/7, luminescence, 6 h; series mostly up to 45.7 µM
Method in brief: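 Human SNB-19 astrocytoma cells in RPMI 1640 with 10% FBS receive compound one hour ahead of Zika virus at 2 FFU/cell. After 6 h infection, caspase-3/7 activity is detected by Caspase-Glo luminescence.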

[7] = qHTS profiling of the MIPE4 collection as inhibitors of Plasmodium falciparum (3D7) proliferation (AID 743344);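 further: scaled between DMSO vehicle wells and 0.29 µM artemisinin as full inhibition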; conditions: P. falciparum 3D7 in erythrocytes, SYBR Green DNA fluorescence, 72 h; at 28.5 µM (top of the series)
Method in brief: (§1)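 Parasite DNA was quantified by SYBR Green I fluorescence (ex 485, em 535 nm) after overnight lysis in saponin/Triton buffer at room temperature. Cultures at 0.3% parasitemia and 2.5% hematocrit were first exposed to compound for 72 h at 37 C; signals were normalised to artemisinin (0.29 uM) and vehicle wells.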

[8] = qHTS profiling of the MIPE4 collection as inhibitors of Plasmodium falciparum (DD2) proliferation (AID 743345); conditions: P. falciparum Dd2 in erythrocytes, SYBR Green DNA, 72 h; at 28.5 µM (top of the series)
Method in brief: as §1

[9] = qHTS profiling of the MIPE4 collection as inhibitors of Plasmodium falciparum (DD2) proliferation (Rep 2) (AID 743346); conditions: P. falciparum Dd2 in erythrocytes, SYBR Green DNA, 72 h; at 28.5 µM (top of the series)
Method in brief: as §1

[10] = qHTS profiling of the MIPE4 collection as inhibitors of Plasmodium falciparum (HB3) proliferation (AID 743347);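 further: plate controls were DMSO vehicle wells for no effect and artemisinin wells for full effect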; conditions: P. falciparum HB3 in erythrocytes, SYBR Green DNA, 72 h; at 28.5 µM (top of the series)
Method in brief: as §1

[11] = Ebola virus entry assay, blue channel (ratio component)
[12] = High-throughput drug toxicity screening in the BPDCN cell line Gen2.2 (AID 1224824); conditions: Gen2.2 BPDCN cells; at 45.8 µM (top of the series);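 further: cells exposed to compounds for 48 h before reading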
Method in brief: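 Readout is ATP luminescence from Gen2.2 cells after two days of drug exposure in serum-containing medium at 37 °C. Values express percent activity, with vehicle defining full signal and 9.2 uM bortezomib defining zero.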

[13] = High-throughput drug toxicity screening in the BPDCN cell line Cal-1 (AID 1224825); conditions: Cal-1 BPDCN cell viability, qHTS; at 45.8 µM (top of the series)
Method in brief: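 CellTiter-Glo luminescence after 48 h compound exposure; percent activity scaled with DMSO as 100% and bortezomib (9.2 uM final) as 0%. Cal-1 cells seeded at 500/well in RPMI, 10% FBS, no phenol red.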

[14] = qHTS Screen of the MIPE 4.0 Collection Against Ewings Sarcoma (RDES) (AID 1259252; active means well fitted curve in the direction sought with a large enough effect; an effect the other way counts as inactive or inconclusive; further: nearly all actives have a fitted effect of over 35% in size; further: potency means the concentration at half of the fitted maximal effect); conditions: RD-ES Ewing sarcoma viability, CellTiter-Glo, 48 h; series mostly up to 45.8 µM
Method in brief: (§2)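 Dose series incubated 48 h with cells in RPMI plus 5% FBS, glutamine and penicillin/streptomycin; cell viability then quantified via CellTiter-Glo.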

[15] = qHTS Screen of the MIPE 4.0 Collection Against Ewings Sarcoma (TC71) (AID 1259253; active means well fitted curve in the direction sought with a large enough effect; an effect the other way counts as inactive or inconclusive; further: nearly all actives have a fitted effect of over 40% in size; further: potency means the concentration at half of the fitted maximal effect); conditions: TC71 Ewing sarcoma viability, CellTiter-Glo, 48 h; series mostly up to 45.8 µM
Method in brief: as §2

[16] = qHTS Screen of the MIPE 4.0 Collection Against Ewings Sarcoma (EW8) (AID 1259255; active means well fitted curve in the direction sought with a large enough effect; an effect the other way counts as inactive or inconclusive; further: nearly all actives have a fitted effect of over 35% in size; further: potency means the concentration at half of the fitted maximal effect;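 on viability: 100% = DMSO-treated cells and 0% = medium-only wells without cells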); conditions: EW8 Ewing sarcoma viability, CellTiter-Glo, 48 h; series mostly up to 45.8 µM
Method in brief: as §2

[17] = qHTS profiling for inhibitors of Plasmodium falciparum (HB3) proliferation (AID 743324; active means well fitted curve in the direction sought with a large enough effect; an effect the other way counts as inactive or inconclusive;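 further: 100% = DMSO vehicle wells and 0% = artemisinin-treated control wells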); conditions: Plasmodium falciparum HB3 blood-stage proliferation; at 28.7 µM (top of the series)
Method in brief: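 SYBR Green fluorescence (485 ex/535 em) of lysed cultures, incubated overnight at room temperature in the dark, quantifies parasite DNA. Infected erythrocytes at 0.3% parasitemia and 2.5% hematocrit were exposed 72 h; values normalized to DMSO and 0.29 uM artemisinin controls.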

[18] = Ebola virus entry assay, green channel fluorescence
[19] = Immunotoxin (HA22) sensitization/mitigation study. Vehicle arm (PBS) (AID 1159510); conditions: cancer cells viability with PBS vehicle (HA22 study); series mostly up to 46.1 µM
[20] = Immunotoxin (SS1P) sensitization/mitigation study. Vehicle arm (DMEM) (AID 1159513); conditions: cell viability with vehicle (DMEM); series mostly up to 46.1 µM
Wherever efficacy is given: 0% is about no effect.

C=CCOC(Cn1ccnc1)c1ccc(Cl)cc1Cl (centres undefined)
active: AC50 [2] 39.8 µM | AC50 [4] 39.8 µM
inactive: efficacy [1] 85% | outcome [3] | Potency [5] | outcome [6]

c1ccc2c(c1)Sc1ccccc1N2CC1CN2CCC1CC2 (centres undefined)
inactive: efficacy [1] -241% | Potency [5] | outcome [6]
active: AC50 [2] 5.01 µM | AC50 [3] 3.98 µM | AC50 [4] 3.98 µM

C[C@@H]1O[C@@H](O[C@@H]2C=C3CC[C@@H]4[C@H](CC[C@]5(C)[C@@H](c6ccc(=O)oc6)CC[C@]45O)[C@@]3(C)CC2)[C@H](O)[C@H](O)[C@H]1O
inactive: efficacy [1] 35.7% | Potency [5] | outcome [6]
active: AC50 [2] 8.91 µM | AC50 [3] 7.94 µM | AC50 [4] 7.94 µM

Cc1nnc2n1-c1sc(CCC(=O)N3CCOCC3)cc1C(c1ccccc1Cl)=NC2
inactive: efficacy [1] 52.3% | outcome [2] | outcome [3] | outcome [4] | Potency [5] | outcome [6]

CC(Cc1ccccc1)NCCCCl (centres undefined)
active: AC50 [2] 22.4 µM | AC50 [3] 35.5 µM | AC50 [4] 35.5 µM
inactive: efficacy [1] 66.3% | Potency [5] | outcome [6]

C[C@]12Cc3nonc3C[C@@H]1CC[C@@H]1[C@@H]2CC[C@@]2(C)[C@H]1CC[C@]2(C)O
inactive: efficacy [1] 48.4% | Potency [5] | outcome [6]
active: AC50 [2] 15.8 µM | AC50 [3] 17.8 µM | AC50 [4] 17.8 µM

CC(CC(C#N)(c1ccccc1)c1ccccc1)N(C)C (centres undefined)
active: AC50 [2] 15.8 µM | AC50 [3] 14.1 µM | AC50 [4] 14.1 µM
inactive: efficacy [1] 77.3% | Potency [5] | outcome [6]

c1ccc2nc(N3CCNCC3)ccc2c1
active: AC50 [2] 39.8 µM | AC50 [3] 35.5 µM | AC50 [4] 35.5 µM
inactive: efficacy [1] 106% | Potency [5] | outcome [6]

CCC(=O)OC1(c2ccccc2)CCN(C)CC1
active: AC50 [2] 31.6 µM | AC50 [4] 31.6 µM
inactive: efficacy [1] 69.7% | outcome [3] | Potency [5] | outcome [6]

COc1ccc2[nH]cc(CCN(C(C)C)C(C)C)c2c1
active: AC50 [2] 39.8 µM | AC50 [3] 31.6 µM | AC50 [4] 31.6 µM
inactive: efficacy [1] 45.7% | Potency [5] | outcome [6]

CCC(OC(C)=O)C(CC(C)NC)(c1ccccc1)c1ccccc1 (centres undefined)
active: AC50 [2] 3.98 µM | AC50 [3] 2.51 µM | AC50 [4] 2.51 µM
inactive: efficacy [1] -236% | Potency [5] | outcome [6]

O=C(CCCN1CCC(n2c(=O)[nH]c3ccccc32)CC1)c1ccc(F)cc1
inactive: efficacy [1] 109% | Potency [5] | outcome [6]
active: AC50 [2] 25.1 µM | AC50 [3] 25.1 µM | AC50 [4] 25.1 µM

C[C@@H]1C[C@@H]([C@H](O)CC2CC(=O)NC(=O)C2)C(=O)[C@@H](C)C1
inactive: efficacy [1] -17.6% | outcome [2] | outcome [4] | outcome [11] | Potency [5] | outcome [6]
5.04%: growth, % of control [10]
active: Potency [14] 0.418 µM | Potency [15] 0.235 µM | Potency [16] 0.148 µM
6.36%: parasite growth remaining, % of DMSO control (lower = more inhibition) [8]
10.9%: viability (% of control) [13]
6.94%: parasite growth, % of control (lower = inhibition) [9]
19.5%: cell viability, % of control (lower = more cytotoxic) [12]
5.16%: parasite growth, % of DMSO control [7]

O=C(O)c1nn(Cc2ccc(Cl)cc2Cl)c2ccccc12
99.8%: parasite growth remaining, % of DMSO control (lower = more inhibition) [8]
104%: remaining proliferation (% of control), lower = more inhibition [17]
101%: parasite growth, % of control (lower = inhibition) [9]
inactive: efficacy [1] 44.2% | outcome [2] | outcome [18] | outcome [4] | outcome [11] | Potency [19] | outcome [20] | Potency [5] | outcome [6] | Potency [14] | Potency [15] | Potency [16]
81.1%: growth, % of control [10]
75.4%: parasite growth, % of DMSO control [7]
98.4%: cell viability, % of control (lower = more cytotoxic) [12]
95.1%: viability (% of control) [13]

Oc1ccc([C@H]2CNCc3c2ccc(O)c3O)cc1O
inactive: efficacy [1] 69.3% | outcome [6]
active: AC50 [2] 14.1 µM | AC50 [3] 14.1 µM | AC50 [4] 14.1 µM

CC(C)(O)C(Cl)(Cl)Cl
inactive: efficacy [1] -12.3% | outcome [2] | outcome [18] | outcome [4] | outcome [11] | Potency [5] | outcome [6]

CC(C)C(Br)C(=O)NC(N)=O (centres undefined)
inactive: efficacy [1] -26.9% | outcome [2] | outcome [18] | outcome [4] | outcome [11] | Potency [5] | outcome [6]

NC(=O)CN1CCCC1=O
inactive: efficacy [1] 23.9% | outcome [2] | outcome [18] | outcome [4] | outcome [11] | Potency [5] | outcome [6]

CC(C)NCC(O)c1ccc(N)c(C#N)c1 (centres undefined)
inactive: efficacy [1] -19.3% | outcome [2] | outcome [18] | outcome [4] | outcome [11] | Potency [5] | outcome [6]

C[N+]1(C)[C@@H]2CC[C@H]1CC(OC(=O)C(CO)c1ccccc1)C2 (some centres undefined)
inactive: efficacy [1] 19.1% | outcome [2] | outcome [18] | outcome [4] | outcome [11] | Potency [5] | outcome [6]

CCCC[N+]1(C)[C@@H]2CC(OC(=O)[C@H](CO)c3ccccc3)C[C@H]1[C@@H]1O[C@@H]12 (some centres undefined)
inactive: efficacy [1] -24.1% | outcome [2] | outcome [18] | outcome [4] | outcome [11] | Potency [5] | outcome [6]

C#C[C@]1(O)CC[C@H]2[C@@H]3CCC4=CC(=O)CCC4=C3C=C[C@@]21CC
inactive: efficacy [1] 138% | Potency [5] | outcome [6]
active: AC50 [2] 20 µM | AC50 [3] 15.8 µM | AC50 [4] 15.8 µM

COP(=S)(OC)Oc1ccc(Sc2ccc(OP(=S)(OC)OC)cc2)cc1
inactive: efficacy [1] 20.5% | outcome [2] | outcome [18] | outcome [4] | outcome [11] | Potency [5] | outcome [6]

Cc1c(Cl)c(=O)oc2cc(OP(=O)(OCCCl)OCCCl)ccc12
inactive: efficacy [1] 115% | outcome [2] | outcome [3] | outcome [4] | outcome [6]

Cc1cc(C(C)(C)C)cc(C)c1CC1=NCCN1
58.8%: parasite growth, % of DMSO control [7]
inactive: efficacy [1] 93.8%
active: AC50 [2] 14.1 µM | AC50 [3] 12.6 µM | AC50 [4] 12.6 µM
84.3%: growth, % of control [10]
38.8%: parasite growth remaining, % of DMSO control (lower = more inhibition) [8]

CCC(=O)O[C@H]1CC[C@H]2[C@@H]3CCC4=CC(=O)CC[C@]4(C)[C@H]3CC[C@]12C
inactive: efficacy [1] -42.2% | outcome [2] | outcome [18] | outcome [4] | Potency [5] | outcome [6]
